Where “and” joins values, the source holds several entries; their conditions need not be identical. Identical values can stand only once. The campaign covered roughly 340,000 compounds. About 1,000 (0.29%) were called active. No stated cut-off is given here; in the data, inconclusive means inhibition above about 27% without an active follow-up result; inactive means below that. These entries were drawn from the full list. Entries with a potency or affinity are not part of this list.
experiment: NS1A inhibition, H1N1 influenza, cell based functional assay (AID 504329); details: percent inhibition, at 12.5 µM, hits give high values

SMILES | inhibition
CCCSc1nc2cc(C)c(C)cc2n1CC(C)O (stereo not drawn) | -12.9% (inactive)
Cc1ccc(C(=O)Nc2cccc(C(F)(F)F)c2)cc1NC(=O)c1c[nH]c2cc(C(F)(F)F)ccc2c1=O | -5.49% (inactive)
CC(C)N(C(=O)CN1C(=O)NC2(CCCCCC2)C1=O)C(C)C | -2.18% (inactive)
Cc1cccc(C)c1NC(=O)c1sccc1SCC#N | -4.84% (inactive)
C[n+]1c2cc(N)ccc2cc2ccc(N)cc21 | -0.44% (inactive) and -3.15% (inactive)
CC[n+]1c(-c2ccccc2)c2cc(N)ccc2c2ccc(N)cc21 | 7.81% (inactive)
Cc1ccc2c(c1)c1c3n2CCN(C(=O)CCl)C3CCC1 (stereo not drawn) | 1.19% (inactive)
Cc1ccc2c(c1)c1c3n2CCN(C(=O)CN2CCN(C)CC2)C3CCC1 (stereo not drawn) | 7.29% (inactive)
COc1ccc(Nc2nc(N)nc(CSC(=S)N3CCN(C)CC3)n2)cc1 | -7.34% (inactive)
CN(C)c1ccc(C2Nc3cccc4cccc(c34)N2)cc1 | 1.96% (inactive)
Cc1ccc(N=Nc2ccc(O)cc2)c(Br)c1 | 10.2% (inactive)
CN(C)c1cccc2cccc(N(C)C)c12 | 11.8% (inactive)
CN(C)c1ccc(N=Nc2ccc(S(N)(=O)=O)cc2)cc1 | 12.4% (inactive)
Cc1ccc(S(=O)(=O)NCCSc2ncccn2)cc1 | 2.89% (inactive)
C=CCNC(=S)/C(=C(/[O-])c1ccc([N+](=O)[O-])cc1)[n+]1ccccc1 | -7.17% (inactive)
COc1ccc(C(=O)COC(=O)CCn2nnc(-c3cccc(O)c3OC)n2)cc1 | -2.1% (inactive)
CC(=O)Nc1ccc(S(=O)(=O)NC2=C(N3CCN(c4ccc(F)cc4)CC3)C(=O)c3ccccc3C2=O)cc1 | 27.2% (inactive)
CC1CCCN(C2=C(NS(=O)(=O)c3ccc(Br)cc3)C(=O)c3ccccc3C2=O)C1 (stereo not drawn) | 27.1% (inactive)
NC(=O)C1CCN(C2=C(NS(=O)(=O)c3ccccc3)C(=O)c3ccccc3C2=O)CC1 | 24.5% (inactive)
CC1CCN(C2=C(NS(=O)(=O)c3ccc(Cl)cc3)C(=O)c3ccccc3C2=O)CC1 | -3.44% (inactive)
CN1CCN(C2=C(NS(=O)(=O)c3ccccc3)C(=O)c3ccccc3C2=O)CC1 | -2.49% (inactive)
CN(C(=O)c1cccs1)c1ccc(OCC(=O)N2CCC(C(N)=O)CC2)cc1 | -3.1% (inactive)

SMILES | inhibition
CCOC(=O)/C(C#N)=C1\C(=O)N(Cc2ccccc2)c2ccccc21 | 13.1% (inactive)
CCOC(=O)C(C#N)=C1CCN(Cc2ccccc2)CC1 | -28.1% (inactive)
O=C(N/N=C/c1cn(-c2ccccc2)nc1-c1cccnc1)c1ccccc1 | -7.1% (inactive)
O=C(c1ccc2ccccc2n1)N1CCN(c2ccccc2)CC1 | -4.44% (inactive)
COc1ccc(Nc2ccc3c(c2)=NC2(CCCCC2)[N+]=3[O-])cc1 | 26.2% (inactive)
Cc1ccc(NC(=O)c2ccc(Nc3c([N+](=O)[O-])cc([N+](=O)[O-])cc3[N+](=O)[O-])cc2)cc1 | 2.68% (inactive)
CC(=O)c1ccc(Nc2c([N+](=O)[O-])ccc3nonc23)cc1 | 6.86% (inactive)
COc1ccc(NC2=NC3(CCCCC3)N=C(N)N2)cc1 | -15.4% (inactive)
COC(=O)C1=C(c2cccc(OC)c2OC)C[C@@H]2CC[C@H]1N2C(=O)NCCS(C)=O (stereo partly drawn) | -8.82% (inactive)
CC1Cc2ccccc2N1C(=O)COC(=O)c1ccc(Cl)c(S(=O)(=O)N2CCOCC2)c1 (stereo not drawn) | 9.33% (inactive)
COC(=O)c1nnn(-c2cccc(Cl)c2)c1C(=O)OC | -5.37% (inactive)
O=C(CN(Cc1ccc(F)cc1)C(=O)CCC(=O)Nc1nccs1)NCC1CCCO1 (stereo not drawn) | -15.5% (inactive)
O=C(Nc1cccc(-n2cnnn2)c1)c1ccc(C(F)(F)F)cc1 | -1.71% (inactive)
Cc1ccc(S(=O)(=O)c2nc(N3CCOCC3)sc2Cl)cc1 | -3.55% (inactive)
CC(=O)Nc1ccc(N2N=C(C)C(N=Nc3ccccc3)C2=O)cc1 (stereo not drawn) | 22.2% (inactive)
CC1=NN(c2ccccc2)C(=O)C1N=Nc1ccccc1 (stereo not drawn) | -6.95% (inactive)
CC1=NN(c2ccccc2)C(=O)C1N=Nc1ccc(S(N)(=O)=O)cc1 (stereo not drawn) | 1.05% (inactive)
CC1=NN(c2ccccc2)C(=O)C1N=Nc1cccc(O)c1 (stereo not drawn) | 0.04% (inactive)
COc1ccc(N2CCN(c3nc4c(C)cccn4c(=O)c3C=C(C#N)C#N)CC2)cc1 | -22.9% (inactive)
O=C(NNC(=O)c1cccs1)c1ccncc1 | -2.62% (inactive)
COc1ccc([C@H]2CC(=O)C=C(c3cccc4c3sc3ccccc34)C2)cc1OC | 7.03% (inactive)
Nc1nc(NC(=O)c2ccccc2)nn1-c1ccccc1 | -6.76% (inactive)

SMILES | inhibition
Nc1nc(NC(=O)c2ccco2)nn1-c1ccccc1 | 5.18% (inactive)
CCCc1cc(N2CCCC(C(=O)NCC)C2)n2ncnc2n1 (stereo not drawn) | -10% (inactive)
NC(=O)C1(N2CCCCC2)CCN(c2ccc3nnc(-c4ccccc4)n3n2)CC1 | -13.3% (inactive)
Cc1cc2ccccn2c1C(=O)c1cccc([N+](=O)[O-])c1 | 4.98% (inactive)
COC(=O)c1cc(C(=O)c2c(C)cc3ccccn23)cc([N+](=O)[O-])c1 | 16.9% (inactive)
O=C(NCCC1=CCCCC1)C(=O)NCCc1ccc(Cl)cc1 | 1.14% (inactive)
C=CC[C@@H](CC(=O)N[C@@H](CO)Cc1ccccc1)C(=O)N[C@H](C)COC(=O)[C@@H](CC=C)Cc1ccc(F)cc1 | -3.08% (inactive)
COc1ccc(/C(=N/Nc2ncnc3ccccc23)C(=O)O)cc1 | 5.64% (inactive)
CCOC(=O)/C(=N\Nc1ncnc2ccccc12)c1ccc(C)cc1 | 12.6% (inactive)
O=C(NCc1ccccn1)Nc1cc(Cl)ccc1Cl | -13.2% (inactive)
COc1ccc(CNC(=O)Cn2cc(C(F)(F)F)ccc2=O)cc1 | -8.07% (inactive)
COc1ccc(/C=C2/C(=O)N(Cc3ccccc3)N=C2C)cc1 | -0.08% (inactive)
CN(C)c1ccc(C=C2C(=O)OC(C)(C)OC2=O)cc1 | 0.66% (inactive)
CC1=NN(CCC#N)C(=O)/C1=C/c1ccc(N(C)C)cc1 | 18.1% (inactive)
CN(C)c1ccc(/C=C2\C(=O)NC(=O)N(Cc3ccc(F)cc3)C2=O)cc1 | -0.15% (inactive)
COc1ccc(CCC(=O)OCC(=O)Nc2ccccc2OC(F)F)cc1OC | -3.13% (inactive)
CCOC(=O)C(NC(C)=O)(Nc1ccc(S(=O)(=O)Nc2nccs2)cc1)C(F)(F)F (stereo not drawn) | -7.42% (inactive)
Cc1cccc(-n2c(O)c(C=Nc3cc(O)ccc3C)c3ccccc3c2=O)n1 | 3.61% (inactive)
COc1cc(C2C(C(C)=O)=C(O)C(=O)N2CCN(C)C)ccc1O (stereo not drawn) | -16% (inactive)
O=C(COC(=O)c1n[nH]c(=O)c2ccccc12)NC1CCCCC1 | -3.19% (inactive)
COc1cc(NC(=O)CSCc2ccc(Cl)cc2)c(C(=O)O)cc1OC | -10.8% (inactive)
O=C(Cc1n[nH]c(=O)c2ccccc12)Nc1cc(Cl)ccc1-n1cncn1 | -5.46% (inactive)

SMILES | inhibition
COc1ccc(C(=O)N/N=C/c2ccc(OC)c(COc3ccc(F)cc3)c2)cc1 | -7.91% (inactive)
COc1ccc(C(=O)N/N=C/c2ccc(OC)c(COc3ccccc3)c2)cc1 | -10.8% (inactive)
CCC(CC)NC(=O)CO/N=C/c1ccc(Cl)cc1Cl | 2.24% (inactive)
O=C(O)C1C2C=CC(C2)C1C(=O)NCCCN1CCOCC1 (stereo not drawn) | -16.9% (inactive)
C[C@H](CO)N1C[C@H](C)[C@@H](CN(C)S(=O)(=O)c2cccs2)Oc2ccc(NC(=O)c3ccncc3)cc2C1=O | -5.12% (inactive)
CCN(CC)Cc1cc(C(=O)O)c(-c2ccccc2)o1 | -10.3% (inactive)
NC(=O)C1CCN(C2=C(NS(=O)(=O)c3ccc(Cl)cc3)C(=O)c3ccccc3C2=O)CC1 | -27.5% (inactive)
CCOC(=O)C1CCCN(c2nc3ccccc3nc2NS(=O)(=O)c2ccc(C)cc2)C1 (stereo not drawn) | -25.9% (inactive)
CC(=O)Nc1ccc(S(=O)(=O)NC2=C(N3CCN(C)CC3)C(=O)c3ccccc3C2=O)cc1 | 7.96% (inactive)
CC1CCCN(C2=C(NS(=O)(=O)c3ccc(Cl)cc3)C(=O)c3ccccc3C2=O)C1 (stereo not drawn) | 3.15% (inactive)
CCN1CCN(C2=C(NS(=O)(=O)c3ccc(Br)cc3)C(=O)c3ccccc3C2=O)CC1 | 5.79% (inactive)
CCOC(=O)C1CCN(C2=C(NS(=O)(=O)c3ccc(Br)cc3)C(=O)c3ccccc3C2=O)CC1 | 27.6% (inactive)
NC(=O)C1CCN(C2=C(NS(=O)(=O)c3ccc(Br)cc3)C(=O)c3ccccc3C2=O)CC1 | 23.9% (inactive)
CCOC(=O)C1CCN(C2=C(NS(=O)(=O)c3ccc(Cl)cc3)C(=O)c3ccccc3C2=O)CC1 | -27.4% (inactive)
CCCN(CC(=O)Nc1ccccc1C)C(=O)CCNC(=O)c1ccccc1Cl | 0.78% (inactive)
O=C(c1ccccc1)N1CCCC(C(=O)N2CCc3ccccc3C2)C1 (stereo not drawn) | -4.42% (inactive)
Cc1ccc(C)c(NCc2n[nH]c(=S)n2-c2ccccc2)c1 | -0.26% (inactive)
O=C(OC(C(=O)NCC1CCCO1)c1ccccn1)c1cccs1 (stereo not drawn) | -1.32% (inactive)
COc1ccc(NC(=O)COC(=O)CN2C(=O)C3CCCCC3C2=O)cc1OC (stereo not drawn) | -0.56% (inactive)
CC(C)C[C@H](NC(=O)C1CCN(C(=O)[C@H](Cc2ccccc2)NC(=O)OC(C)(C)C)CC1)C(=O)O | -7.8% (inactive)
COC(=O)CCC(=O)N(CCN(Cc1ccccc1)C(=O)CCC(=O)OC)Cc1ccccc1 | 8.88% (inactive)
Cc1ccc(N=Nc2c(O)[nH]c(=O)[nH]c2=O)cc1S(=O)(=O)Nc1ccc(Br)cc1 | 9.19% (inactive)
